Experiment in all cases: qHTS profiling for inhibitors of Plasmodium falciparum proliferation (AID 504749); also: nearly all actives have a fitted effect of over 60% in size
What all share (settings): P. falciparum in erythrocytes, SYBR Green DNA, 72 h; series mostly up to 28.7 µM
On the technique in general: qHTS replaces the single test concentration by a dilution series.

In one experiment the test system is CP266. Put shortly: (§1)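 Quantitative HTS: compounds pinned into medium, infected erythrocytes added (0.3% parasitemia, 2.5% hematocrit), 72 h culture at 37 C under 5% CO2. Saponin/Triton lysis with SYBR Green I, overnight RT, then fluorescence read.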
In another experiment the test system is CP268. The method in brief:
as §1

For the next experiment, the system named is CP269. Put shortly: as §1
A further experiment relates to CP286. Put shortly: as §1
A further experiment concerns CP291. The method in brief:
as §1

For another experiment, the system named is CP305. Put shortly: as §1
The test system of the next experiment is CP315. The method in brief:
as §1

For the next experiment, the system named is CP325. Put shortly: as §1
Another experiment concerns CP329. The method in brief:
as §1

A further experiment has as its system CP335. Put shortly: as §1
In the next experiment the test system is DFO2036. The method in brief:
as §1

A further experiment deals with DIV17. The method in brief: as §1
Another experiment concerns DIV30. The method in brief: as §1
The test system of the next experiment is Dd2. The method in brief: as §1
For another experiment, the system named is ECU. Put shortly:
as §1

The test system of the next experiment is FAB9. Put shortly: as §1
In a further experiment the test system is GB4. The method in brief: as §1
Another experiment relates to HB3. Put shortly: as §1
The next experiment relates to CP297. Put shortly:
as §1

A further experiment deals with DIV14. Put shortly:
as §1

Structures are written as SMILES. Records with an inconclusive call do not appear. Activity calls are given as the source filed them. Calls follow the shape of the dose curve; as a rule, active = well fitted inhibition curve with a large enough effect; inconclusive = small, poorly fitted or top-dose-only effect; inactive = flat fitted curve, though single readings scatter.
Potency is read from the fitted curve at half-maximal effect.

Take `O=C(O)c1ccc2[nH]cc(CCCCN3CC=C(c4ccccc4)CC3)c2c1`: the Potency entry in the experiment on CP266, in the experiment with CP268, in the experiment with CP269, in the experiment with CP286, with CP291 and in the experiment on CP305 was “inactive” in each case. The Potency result in the experiment on CP315, with CP325, with CP329, in the experiment with CP335, with DFO2036 and in the experiment on DIV17 was “inactive” in each case. The Potency entry in the experiment on DIV30, in the experiment with Dd2, with ECU, with FAB9, in the experiment with GB4 and in the experiment with HB3 was “inactive” each time.

For the compound `CCN(CC)CCOC(=O)C(O)(c1ccccc1)c1ccccc1`, the Potency entry in the experiment on CP266, in the experiment on CP268, with CP269, in the experiment on CP286, in the experiment with CP291 and with CP305 was “inactive” in each case. Further, the Potency entry in the experiment on CP315, in the experiment with CP325, in the experiment on CP329, with DFO2036, in the experiment on DIV17 and in the experiment on DIV30 was “inactive” throughout. The Potency result with Dd2, in the experiment on ECU, with FAB9, in the experiment on GB4 and in the experiment on HB3 was “inactive” in each case.

As to `O=c1[nH]c2ccccc2n1CCCN1CCC(n2c(=O)[nH]c3cc(Cl)ccc32)CC1`, the Potency result in the experiment on CP266, in the experiment with CP325, with DFO2036 and with FAB9 was “inactive” throughout. Further, the Potency with CP286 was 11.2 µM (active); with CP297, 8.49 µM (active); in the experiment with CP335, 10.7 µM (active); in the experiment with DIV14 it was 5.36 µM (active); with DIV17 it was 8.49 µM (active); with DIV30 it was 7.57 µM (active). Moreover, the Potency with ECU is 7.94 µM (active); in the experiment on HB3 it was 10 µM (active).

With `CCC1(C2=NCCN2)Cc2ccccc2O1` (stereo not given), the Potency in the experiment on CP297 was 9.53 µM (active); in the experiment with CP335, 8.49 µM (active); in the experiment on Dd2, 10 µM (active); in the experiment with GB4 it was 8.49 µM (active). The Potency entry in the experiment with ECU, with FAB9 and in the experiment with HB3 was “inactive” each time.

As to `Oc1ccc(Cl)cc1Cc1ccccc1`, the Potency entry in the experiment with CP266, with CP286, with CP315, in the experiment with CP325, with CP329 and in the experiment on FAB9 was “inactive” in each case. Also, the Potency with DIV14 was 7.57 µM (active); in the experiment on DIV17, 7.57 µM (active); in the experiment on DIV30, 10.7 µM (active); in the experiment on Dd2 it was 10 µM (active); in the experiment on ECU, 11.2 µM (active); in the experiment on GB4, 8.49 µM (active). Also, the Potency in the experiment on HB3 is 12.6 µM (active).

Turning to `Cc1ccc(-c2nc3ccc(C)cn3c2CC(=O)N(C)C)cc1`, the Potency result with CP266, in the experiment with CP268, in the experiment with CP269, in the experiment with CP286, in the experiment with CP291 and in the experiment on CP305 was “inactive” each time. Besides, the Potency entry in the experiment with CP315, with CP325, with CP329, in the experiment on CP335, with DIV14 and in the experiment with DIV17 was “inactive” in each case. Also, the Potency entry with DIV30, in the experiment on Dd2, in the experiment with ECU, with FAB9, in the experiment with GB4 and in the experiment on HB3 was “inactive” throughout.

Consider `C[C@]12C/C(=C/O)C(=O)C[C@@H]1CC[C@@H]1[C@@H]2CC[C@@]2(C)[C@H]1CC[C@]2(C)O`, for which the Potency result in the experiment with CP266, with CP268, in the experiment with CP269, in the experiment with CP286, in the experiment with CP297 and in the experiment on CP305 was “inactive” in each case. Besides, the Potency entry in the experiment on CP315, in the experiment with CP325, in the experiment with CP329, with CP335, with DFO2036 and with DIV30 was “inactive” throughout. The Potency result in the experiment with Dd2, with ECU, in the experiment on FAB9, in the experiment on GB4 and in the experiment with HB3 was “inactive” each time.

On to `FC(F)(F)c1cccc(C2=CCN(CCc3ccc4ccccc4c3)CC2)c1`, for which the Potency result in the experiment on CP266, in the experiment with CP269, with CP286, in the experiment with CP291, in the experiment with CP297 and in the experiment with CP305 was “inactive” throughout. The Potency entry in the experiment with CP315, with CP325, with CP329, with CP335, with DFO2036 and in the experiment with DIV14 was “inactive” each time. The Potency result in the experiment on DIV17, in the experiment with DIV30, with Dd2, in the experiment with ECU, with FAB9 and with GB4 was “inactive” throughout. Moreover, the Potency result in the experiment on HB3 was “inactive”.

Turning to `Clc1cccc(N2CCNCC2)c1`, the Potency entry in the experiment with CP266, in the experiment on CP268, with CP269, in the experiment on CP286, in the experiment with CP291 and in the experiment with CP305 was “inactive” each time. In addition, the Potency result with CP315, in the experiment on CP325, with CP329, in the experiment on DFO2036, with DIV30 and in the experiment on ECU was “inactive” each time. Also, the Potency entry in the experiment on FAB9 and in the experiment with HB3 was “inactive” throughout.

For the origin of these results see PubChem BioAssay (NCATS).
